{"source": "paper PMC5540273", "about": "(PLoS ONE, 2017);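 further: KINOMEscan kinase panel screen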"}
{"test_system": "RIOK1", "conditions": "concentration: 1 μM, replicates: in singlicate; n = 1", "units": {"%Inh": "%"}}
{"smiles": "Cc1ccc(Nc2ccnc(Nc3ccc(C)c(F)c3)n2)cc1O.Cl", "note": "[GW582868]", "%Inh": 19}
{"smiles": "O=C(Nc1c(F)cccc1F)c1cc(C(=O)c2ccccc2F)c[nH]1", "note": "[GSK1326180]", "%Inh": 11}
{"smiles": "COc1cccc(CC(=O)N2CCc3cc(-c4cn(C)c5ncnc(N)c45)ccc32)c1", "note": "[GSK2608899]", "%Inh": 20}
{"smiles": "Cl.N#CCc1ccc(Nc2nccc(Nc3ccc(Oc4ccccc4)cc3)n2)cc1", "note": "[GW639905]", "%Inh": 21}
{"smiles": "Nc1ncc(-c2ccc3nccc(-c4ccncc4)c3c2)cc1S(=O)(=O)N1CCCCC1", "note": "[GSK1693850]", "%Inh": 30}
{"smiles": "COc1cc(Nc2nccc(N3CCC(NS(=O)(=O)c4ccc(NC(C)=O)cc4)CC3)n2)cc(OC)c1OC", "note": "[GSK1379825]", "%Inh": 76}
{"smiles": "COc1cccc2c(-c3ccncc3)c(-c3ccc(F)cc3)nn12", "note": "[GW468513]", "%Inh": 32}
{"smiles": "CCn1cnc2c(NCc3ccccc3)ncnc21", "note": "[SKF-96418]", "%Inh": 0}
{"smiles": "COc1cccc(-c2nc(-c3ccccc3)[nH]c2-c2ccncc2)c1", "note": "[SB-610250]", "%Inh": 18}
{"smiles": "COc1cc(Nc2ccnc3cc(-c4ccncc4)ccc23)cc(OC)c1OC.Cl", "note": "[GW494610]", "%Inh": 39}
{"smiles": "O=C(O)C(F)(F)F.O=c1[nH]ccc2nc(N[C@@H]3CCNC3)nc(Nc3ccc4c(c3)S(=O)(=O)CC4)c12", "note": "[GSK2181306]", "%Inh": 98.9}
{"smiles": "CN(C)c1ncnc2nc[nH]c12", "note": "[SKF-31736]", "%Inh": 0}
{"smiles": "O=C(Nc1n[nH]c2nc(-c3ccccc3O)ccc12)C1CC1", "note": "[SB-711880]", "%Inh": 43}
{"smiles": "CCNc1nccc(-c2c(-c3ccc(F)cc3)ncn2C2CCN(C)CC2)n1", "%Inh": 10}
{"smiles": "O=C(O)C(F)(F)F.O=c1[nH]ccc2nc(N[C@@H]3CCNC3)nc(Nc3cc(Cl)cc(Cl)c3)c12", "note": "[GSK2188764]", "%Inh": 97.4}
{"smiles": "COC(=O)Nc1nc2cc(Oc3ccc(NC(=O)Nc4cccc(SC)c4)cc3)ccc2[nH]1.Cl", "note": "[GW697999]", "%Inh": 13}
{"smiles": "Cc1cccc(Nc2nc(N[C@H]3CCCC[C@H]3N)ncc2C(N)=O)c1.Cl", "note": "[GSK986310]", "%Inh": 48}
{"smiles": "COc1cc(Nc2nccc(N3CCC(NC(=O)Nc4ccc5c(c4)OCO5)C3)n2)cc(OC)c1OC", "note": "(stereo not shown) [GSK1379766]", "%Inh": 79}
{"smiles": "CC(C)(C)c1ccc(C(=O)Nc2cn3cc(-n4ccnc4)ccc3n2)cc1", "%Inh": 0}
{"smiles": "CC(C)NCC(Cc1ccccc1)NC(=O)c1cc(Br)c(-c2ccnc3[nH]ccc23)s1.Cl.Cl", "note": "(stereo not shown) [GSK1383281]", "%Inh": 72}
{"smiles": "CSc1ccc(NC2=C(c3ccc(Cl)cc3)C(=O)NC2=O)cc1", "note": "[SB-317658]", "%Inh": 3}
{"smiles": "O=C(Nc1n[nH]c2cc(-c3cccs3)ccc12)C1CC1", "note": "[SB-731284]", "%Inh": 85}
{"smiles": "O=C(Nc1n[nH]c2nc(-c3cccc(O)c3)ccc12)C1CC1", "note": "[SB-711805]", "%Inh": 53}
{"smiles": "Cc1cc(-c2ccnc(Nc3cccc(C#N)c3)n2)cc(C)c1O", "note": "[GSK1440913]", "%Inh": 100}
{"smiles": "Cc1ccc(-c2ccc3occ(-c4ccc(S(C)=O)cc4)c3c2)nn1", "note": "(stereo not shown)", "%Inh": 0}
{"smiles": "CN(C)CCNS(=O)(=O)c1ccc(-c2ccnc3[nH]ccc23)cc1", "note": "[GSK977620]", "%Inh": 78}
{"smiles": "COC(=O)Nc1nc2ccc(Oc3ccc(CC(=O)Nc4cc(C(F)(F)F)ccc4F)cc3)cc2[nH]1", "note": "[GW680903]", "%Inh": 0}
{"smiles": "Cl.Cl.NCC(NC(=O)c1cc(-c2cccnc2)c(-c2ccnc3[nH]ccc23)s1)c1ccccc1", "note": "(stereo not shown) [GSK1323434]", "%Inh": 60}
{"smiles": "CCn1c(-c2nonc2N)nc2c(-c3ccccc3)ncc(OCCCN)c21.O=C(O)C(F)(F)F.O=C(O)C(F)(F)F", "note": "[GSK260205]", "%Inh": 7}
{"smiles": "Cc1ccc(NC(=O)c2cccc(N3CCCCC3)c2)cc1-c1ccc(C(=O)NCC2CC2)cc1", "note": "[GSK1917008]", "%Inh": 34}
{"smiles": "CN(c1ccc(NC(=O)N2CCN(CCCN3CCOCC3)CC2)cc1)c1ccnc(Nc2ccc(CS(C)(=O)=O)cc2)n1.Cl", "note": "[GW830899]", "%Inh": 80}
{"smiles": "c1ccc(Oc2ccc(Nc3ccnc4cc(-c5ccc(CN6CCCCC6)o5)ccc34)cc2)nc1", "note": "[GW567143]", "%Inh": 3}
{"smiles": "Cc1ccc(NC(=O)c2ccc(Cl)c(Cl)c2)cc1-c1ccc(C(=O)Nc2ccncc2)cc1", "note": "[GSK1398460]", "%Inh": 50}
{"smiles": "Cc1ccccc1CC(=O)N1CCc2cc(-c3cn(C)c4ncnc(N)c34)ccc21", "note": "[GSK2603346]", "%Inh": 8}
{"smiles": "CNc1nccc(-c2ccc3c(N)n[nH]c3c2)n1", "note": "[GSK2206003]", "%Inh": 98.2}
{"smiles": "Nc1ncc(-c2cn[nH]c2)c2scc(-c3ccc4c(c3)CCN4C(=O)Cc3ccccc3)c12", "note": "[GSK2593067]", "%Inh": 75}
{"smiles": "COC(=O)Nc1nc2ccc(Oc3ccc(NC(=O)Nc4cc(C(F)(F)F)ccc4F)cc3)cc2[nH]1.Cl", "note": "[GW654607]", "%Inh": 2}
